ATG4B inh: blocks human ATG4B protease cleavage of LC3 substrate; Q9Y4P1; ATG4B cleavage of LC3-PLA2, NBD-HPC fluorescence, 1 h; inhibition, % at 8.33 µM; actives 0.51% (n = 340,000); AID 504462; in the data active = inhibition above about 40%
Target sequence (Q9Y4P1 whole entry, looked up): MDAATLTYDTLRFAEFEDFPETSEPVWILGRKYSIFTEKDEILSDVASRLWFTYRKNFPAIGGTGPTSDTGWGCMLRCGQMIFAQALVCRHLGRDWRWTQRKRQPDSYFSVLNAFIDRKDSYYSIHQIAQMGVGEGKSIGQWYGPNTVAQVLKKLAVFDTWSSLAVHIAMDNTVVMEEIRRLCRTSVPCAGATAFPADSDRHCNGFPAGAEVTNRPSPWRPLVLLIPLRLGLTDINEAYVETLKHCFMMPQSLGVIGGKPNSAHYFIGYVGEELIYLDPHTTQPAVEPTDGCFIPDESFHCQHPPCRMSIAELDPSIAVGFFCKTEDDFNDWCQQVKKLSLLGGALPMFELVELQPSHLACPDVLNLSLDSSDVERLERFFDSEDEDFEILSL
Mot1-301 SUMO: inhibitors of SUMOylation pathway: yeast Mot1-301 growth rescue. S. cerevisiae Mot1-301 growth rescue, ATP luminescence, 38.5C; percent above DMSO median, 100 means doubled. growth rescue, % at 18.8 µM. actives 1% (n = 320,000);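 active = every valid replicate shows activation above 250% relative to neutral control wells; inactive = the rest, any valid replicate at or below 250%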;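 note: OY570 slx delta 5 strain wells were the positive control but not used for scaling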
Calb FLC: C. albicans growth modulation with fluconazole; actives 0.57% (n = 300,000); C. albicans CaCi-2 (fluconazole-resistant clinical isolate) + fluconazole, Alamar Blue growth, 48 h; growth inhibition, % (test concentration not listed); AID 1979;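 active = growth inhibition above about 58% in most replicates, limit read from the data, passing the limit was not always enough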;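 note: all wells also contain fluconazole at 8 µg/ml as a sub-toxic cotreatment; 0% = median of DMSO wells and 100% = median of geldanamycin control wells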
FAS TE block: inhibitors of human fatty acid synthase thioesterase domain; actives 0.67% (n = 360,000); inhibition, % at 15 µM; P49327; recombinant FAS-TE, OMFH fluorogenic substrate, fluorescence endpoint;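 active = compounds whose normalised, plate-corrected inhibition of enzyme fluorescence in the single-dose primary screen is 50% or more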;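 note: 0% = DMSO with enzyme and 100% = substrate without enzyme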
NadD block: blocks S. aureus nicotinate mononucleotide adenylyltransferase. actives 0.78% (n = 360,000). AID 602399. inhibition, % at 20 µM. purified NadD enzyme, colorimetric absorbance read-out; in the data active = inhibition above about 26%
Active calls of the source: *; u = inconclusive; x = no result shown. Shown are actives, neighbours in structure and some others; about 3.1% of the full set was active somewhere.

SMILES	ATG4B inh	Mot1-301 SUMO	Calb FLC	FAS TE block	NadD block
Cc1coc2c1C(=O)C(=O)c1c-2ccc2c(C)cccc12	-2	-6	-10	74*	34*
CCNc1nc(NCC)n2c(SC(C(=O)Nc3cc(Cl)cc(Cl)c3)c3ccccc3)nnc2n1 (configuration not stated)	-7	9	-12	12	25
COc1cccc(/C=N/NC(=O)CNC(=O)C(c2ccccc2)c2ccccc2)c1O	-15	12	7	7	1
COc1cccc(C2CC(c3cccs3)=NN2C(=O)CSc2nc3c(cnn3-c3ccc(F)cc3)c(=O)[nH]2)c1OC (configuration not stated)	8	6	37	21	39*
CCCc1cc(=O)[nH]c(SCC(=O)Nc2cc(S(=O)(=O)N3CCCCC3)ccc2C)n1	1	-3	x	-3	8
O=C(c1cc(-c2ccccc2)n[nH]1)N1CCc2c([nH]c3ccccc23)C1c1ccccn1 (configuration not stated)	27	79	98*	19	20
O=C(c1ccc(C(=O)N2CCN(c3ccccc3F)CC2)nc1)N1CCN(c2ccccc2F)CC1	-7	x	95*	2	-1
Cc1ccsc1C(=O)OCC(=O)Nc1sccc1C(N)=O	9	-8	96*	-2	-7
CCNc1nc(Oc2ccc(F)cc2)cc(C(F)(F)F)n1	5	943*	-23	12	8
O=C(NC(=S)Nc1cccc([N+](=O)[O-])c1)C1CCCCC1	-2	16	x	5	-6
CC1(C)NC(=O)N(CCCCOc2ccccc2[N+](=O)[O-])C1=O	x	6	8	x	x
CC(=O)Nc1cc(C(=O)N2CCc3ccccc3C2)ccc1Sc1ccc(F)cc1	24	-18	-9	11	-2
CS(=O)(=O)Nc1ccccc1C(=O)NCCSc1ccccc1	-5	0	9	-2	-1
O=c1[nH][nH]c2c1[C@H](c1ccccc1)O[C@H](C1CCCCC1)C2	x	x	x	-25	13
CCOc1cc(N2CCOCC2)c(OCC)cc1NC(=O)c1nc2nc(C)cc(C)n2n1	2	8	101*	-3	0
NC(c1ccncc1)c1ccc(Cl)cc1 (configuration not stated)	x	x	x	-8	-7
CCCCc1nnc(NC(=O)c2ccc(N3CCCC3=O)cc2)s1	-2	1	14	-6	-2
O=[N+]([O-])c1cc(/C=N/O)ccc1Oc1ccccc1Cl	1	266*	12	-16	-8
COc1ccc(S(=O)(=O)N2CCN(C(=O)C3COc4ccccc4O3)CC2)cc1 (configuration not stated)	-11	-17	x	8	1
Cc1ccc(C)c(CSC2=NCCN2S(=O)(=O)c2ccccc2)c1	-1	13	-6	27	9
Cc1cc(Cl)cc(C)c1OCCCCN1CCOCC1	0	283*	u	-6	-8
COc1cc(C2c3c(-c4cc(Cl)c(C)cc4O)n[nH]c3C(=O)N2Cc2cccnc2)ccc1O (configuration not stated)	-3	-5	5	-122	14
Cc1ccc(SCCC(=O)N/N=C/c2ccccc2O)cc1	-9	3	92*	17	-1
O=S(=O)(Nc1cccc2cccnc12)c1ccc(S(=O)(=O)N2CCCC2)cc1	-6	-19	96*	15	4
COCCNc1nc(Oc2ccc(CC(=O)OC)cc2)c2sc(-c3ccccc3)cc2n1	x	x	x	19	-2
SMILES	ATG4B inh	Mot1-301 SUMO	Calb FLC	FAS TE block	NadD block
CCCCc1c(-c2ccccc2OC)ncn1C1CCCC1	x	x	x	-8	-3
O=[N+]([O-])c1cccc(N/N=C/c2cc([N+](=O)[O-])ccc2O)c1	10	301*	-53	11	6
CCN1/C(=C/C=C/c2oc3ccc(-c4ccccc4)cc3[n+]2CC)Oc2ccc(-c3ccccc3)cc21	37	339*	75*	-157	44*
COc1cccc(/C=N/Nc2nccnc2Cl)c1O	-9	x	106*	11	-4
Oc1ccc(C[C@H]2CN([C@@H](Cc3ccccc3)CN3CCC[C@@H]3CN3C(=S)NC[C@@H]3Cc3ccccc3)C(=S)N2CC2CCCCC2)cc1	x	x	x	-54	22
Cc1cc(/C=N/n2c(COc3ccccc3C)nc3ccccc3c2=O)c(O)c([N+](=O)[O-])c1	9	1	91*	48	19
CC(C)(C)c1ccc(C(=O)NCCC(=O)N2CCCC2)cc1	4	0	-7	1	9
COc1cccc2c(SCC(=O)N/N=C/c3ccc(O)c(O)c3)cc(C)nc12	0	-4	92*	-5	17
Cc1ccc(NC(=S)Nn2cnnc2)c(C)c1	x	-28	82*	-7	-2
CCn1nc(C)cc1C(=O)N1CCCC(N2CCN(Cc3ccc4c(c3)OCO4)CC2)C1 (configuration not stated)	-11	9	0	-3	-6
CCOC(=O)C1=C(C)N=c2s/c(=C/c3ccc(OCC(=O)O)cc3)c(=O)n2C1c1ccc(OC)cc1OC (configuration not stated)	-1	-11	-10	12	14
O=C(N/N=C\c1c(O)ccc2ccccc12)c1ccc(S(=O)(=O)N2CCCCC2)cc1	4	3	u	25	46*
CCOc1cc2c(cc1O)C(=NOC)CC1C2CCC2(C)C(O)CCC12 (configuration not stated)	-8	x	x	-1	0
CSc1ccc(CN2CCC(Oc3ccc(C(=O)N4CCCC4)cc3)CC2)cc1	15	277*	-14	-7	0
Cc1ccc2nc(CSc3nc(C)cc(C)c3C#N)[nH]c2c1	-2	30	32	78*	-6
COc1ccccc1CC(=O)N1CCN(c2cccc(Cl)c2)CC1	0	-8	2	3	-6
Cc1ccc(S(=O)(=O)NN2CCCCCC2)cc1	x	x	x	-8	4
O=C(Oc1c(CN2CCOCC2)cc(Cl)c2cccnc12)c1ccccc1Cl	-8	2	100*	36	-7
COC(=O)C1(Cc2ccccc2)NC(c2ccc(F)cc2)C2C(=O)N(C)C(=O)C21 (configuration not stated)	-6	-5	-3	1	7
O=[N+]([O-])c1ccc(/C=N/NC(=S)Nc2ccc(Cl)cc2Cl)s1	-7	-23	107*	-40	8
O=S(=O)(Nc1nc2ccccc2nc1N1CCN(c2ccccc2)CC1)c1ccc(F)cc1	28	526*	26	16	14
Cc1nnsc1Sc1ccccc1C(=O)O	-1	376*	-4	-6	0
O=C(Oc1c(Cl)cc(Cl)c2cccnc12)c1cccs1	-2	114	108*	17	-1
CC(/C=C1\SC(=S)N(NC(=O)c2ccccc2C)C1=O)=C\c1ccccc1	23	-20	-21	9	14
CCNc1nc(NC(C)C)nc(NC(C)(C)C)n1	2	-12	83*	-2	-6

Screening results (PubChem)
